CYP2C9 inh: blocks human cytochrome P450 2C9; 20% of 96,000 active; AID 777; P11712; CYP2C9 Supersomes, luciferin-H conversion, luminescence; inhibition, % at 5 µM;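 active = blocking of liver enzyme CYP2C9 beyond about 50% at 5 µM, limit read from the data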
CYP2C19 inhib: inhibitors of human CYP2C19 | P33261 | CYP2C19 Supersomes, luciferin-H EGE luminescence, 30 min | inhibition, % at 5 µM | 21% of 96,000 active | AID 778;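 active = CYP2C19 inhibition above a set limit at 5 µM in the primary screen, cut at about 50% in these data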;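 also: plate controls were negative control wells for no effect and 2.5 mM tranylcypromine positive control for full effect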
Target sequence (P33261 whole entry, looked up): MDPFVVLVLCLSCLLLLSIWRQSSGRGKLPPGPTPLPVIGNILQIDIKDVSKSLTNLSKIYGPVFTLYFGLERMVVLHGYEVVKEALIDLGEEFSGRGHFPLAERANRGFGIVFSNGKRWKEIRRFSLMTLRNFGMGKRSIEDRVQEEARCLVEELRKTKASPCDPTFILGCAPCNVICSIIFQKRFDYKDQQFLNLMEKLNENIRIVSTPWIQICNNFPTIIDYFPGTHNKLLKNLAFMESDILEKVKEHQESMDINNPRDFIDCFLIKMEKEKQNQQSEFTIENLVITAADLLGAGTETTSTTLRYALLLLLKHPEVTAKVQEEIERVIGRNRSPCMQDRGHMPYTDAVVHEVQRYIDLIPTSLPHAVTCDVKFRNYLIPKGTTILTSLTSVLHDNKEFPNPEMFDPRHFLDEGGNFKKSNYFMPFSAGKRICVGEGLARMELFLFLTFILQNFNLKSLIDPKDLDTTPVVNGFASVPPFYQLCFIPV
EphB4 antag: blocks human EphB4 binding to ephrin-B2 | 0.15% of 97,000 active | P54760 | EphB4 LBD / TNYL-RAW-Alexa532 peptide, fluorescence polarization | inhibition, % at 7 µM | AID 720;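 active = inhibition above the screen-wide mean inhibition plus 3 SD, cut at about 15% in these data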;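 also: 0% = DMSO wells and 100% = excess unlabeled TNYL-RAW peptide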
CYP2C9 act: activators of human CYP2C9; P11712; recombinant CYP2C9, luciferin-H conversion, luminescence; active compounds read high; factor 1 = untreated enzyme, 0 = blocked; activation factor at 5 µM; 1.4% of 96,000 active;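 active = activation factor of 2 or more for CYP2C9 at a 5 µM dose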;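 also: 0 = sulfaphenazole-blocked wells and 1 = vehicle-only wells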
CYP2C19 act: increases human CYP2C19 enzyme activity; P33261; recombinant CYP2C19, luciferin-H EGE luminescence; active compounds read high; 0 = fully inhibited enzyme, 1 = untreated enzyme; activation factor at 5 µM; 96,000 tested, under 10 active; AID 1025;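 active = activation factor of at least 2 at 5 µM in the primary screen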;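 also: 0 = wells with 2.5 mM tranylcypromine and 1 = vehicle-only wells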
* = called active by the depositor; · = no result given. Only some compounds are listed: those with a hit (about 27% of all), similar ones and a draw of the others.

SMILES	CYP2C9 inh	CYP2C19 inhib	EphB4 antag	CYP2C9 act	CYP2C19 act
O=C1C(=O)N(CCCn2ccnc2)C(c2cccnc2)/C1=C(/O)c1ccc(F)cc1 (stereo not drawn)	89*	-2	·	0.1	1
Cc1ccc(C2CC(=O)NC(SCc3ccccc3)=C2C#N)cc1 (stereo not drawn)	·	·	-4	·	·
Cn1nnc2cc(C(=O)N3CCCCCC3)ccc21	·	·	-3	·	·
O=CNCCCc1nc2ccccc2n1Cc1cccc2ccccc12	91*	97*	-2	0.1	0
CCOC(=O)c1ccc(-n2c(N)c(C(=O)NCC3CCCO3)sc2=S)cc1 (stereo not drawn)	83*	18	-6	0.2	0.8
CCCCNS(=O)(=O)c1ccc(OC)c(C)c1	·	·	2	·	·
O=C(Nc1ccc(O)c(-c2nc3ccccc3o2)c1)C1(c2ccccc2)CCCC1	87*	24	0	0.1	0.8
COc1cc(S(=O)(=O)N2CCOCC2)ccc1NC(=O)COC(=O)CC12CC3CC(CC(C3)C1)C2	82*	69*	-3	0.2	0.3
Cc1nc2cc(S(=O)(=O)N(C)C)ccc2n1-c1ccccc1	25	81*	·	0.7	0.2
CCOCCCNC(=O)c1ccccc1Br	-4	0	-4	1	1
O=C(NCc1ccncc1)C(F)(F)C(F)(F)C(=O)NCc1ccncc1	93*	46	-2	0.1	0.5
COc1ccc(-c2nnnn2CCc2ccccc2)cc1	71*	98*	-5	0.3	0
Cc1cccc2nc(=S)n(C(=O)c3ccco3)n12	76*	73*	-9	0.2	0.3
COc1ccccc1-n1cnnc1SCC(=O)Nc1ncc(Cl)cc1Cl	-7	27	-3	1.1	0.7
COc1ccc(CC(=O)Nc2cccc(-c3csc(C)n3)c2)cc1	60*	69*	-1	0.4	0.3
Cc1noc(C)c1COc1ccc(C(=O)OCC(=O)NC(=O)C2COc3ccccc3O2)cc1 (stereo not drawn)	41	14	11	0.6	0.9
Cc1nc(S(=O)(=O)c2ccc(Cl)cc2)c(NCc2ccccc2)o1	3	40	-10	1	0.6
CCOC(=O)c1cnc2ccc(OCC)cc2c1N1CCN(c2ccccc2OC)CC1	94*	77*	-3	0.1	0.2
Cn1c(-n2c(-c3ccco3)nc3ccccc3c2=O)nc2ccccc21	2	23	4	1	0.8
O=c1c2ccccc2ncn1CCCSc1ccccc1	39	78*	-1	0.6	0.2
CC(C)(C)C(=O)NC(=S)Nc1ccccc1F	34	8	1	0.7	0.9
COC(=O)c1cc(OC)c(OC)cc1NC(=O)c1ccc(C)cc1	51*	42	-11	0.5	0.6
COc1ccc(OC)c(-c2c[n+](=O)c3c(n2[O-])CCCC3)c1	-11	-20	-4	1.1	1.2
N#Cc1ccc(OCc2nnc(SCC(=O)c3ccccc3)n2-c2ccccc2)cc1	·	·	-1	·	·
CCOC(=O)C1CCCN(c2ncnc3c2oc2ccccc23)C1 (stereo not drawn)	46	69*	-6	0.5	0.3
SMILES	CYP2C9 inh	CYP2C19 inhib	EphB4 antag	CYP2C9 act	CYP2C19 act
O=C(c1ccc(N2C(=O)C3CC=C(Cl)CC3C2=O)cc1)N1CCCCC1 (stereo not drawn)	-11	-24	2	1.1	1.2
Cn1nc(C(F)(F)F)c(C(=O)Nc2ccc(F)cc2F)c1Sc1ccc(C(F)(F)F)cc1	34	69*	4	0.7	0.3
Cn1cnnc1SC(C(=O)Nc1cccc(C(F)(F)F)c1)c1ccccc1 (stereo not drawn)	73*	71*	2	0.3	0.3
CCCCOC(=O)Nc1ccc(N2CCOCC2)cc1	·	·	-5	·	·
COC(=O)C(NC(=O)c1ccco1)(Nc1nc(C)cs1)C(F)(F)F (stereo not drawn)	31	33	·	0.7	0.7
COCC(=O)Nc1ccc(N(C)C)cc1	-3	15	-10	1	0.8
COc1ccccc1CNC(=O)CCC(=O)Nc1nnc(C)s1	-17	-7	4	1.2	1.1
Cc1sc(NC(=O)CSc2ncn(-c3ccccc3)n2)nc1-c1ccccc1	·	·	5	·	·
Cc1nnsc1C(=O)NC(C)C12CC3CC(CC(C3)C1)C2 (stereo not drawn)	24	52*	2	0.8	0.5
COc1ccc(CC(=O)NCc2ccccc2)cc1S(=O)(=O)N1CCOCC1	5	0	3	0.9	1
O=C(c1ccccc1)N1CCC(c2nc3c(nnn3Cc3ccco3)c(=O)[nH]2)CC1	53*	14	7	0.5	0.9
Cc1ccc(NC(=O)CCN2CCN(C/C=C/c3ccccc3)CC2)cc1	13	16	5	0.9	0.8
CCS(=O)(=O)Nc1ccc(C(=O)OC)cc1	69*	64*	3	0.3	0.4
COc1cccc(-c2nnc(SCC(=O)Nc3ccc4c(c3)OCCO4)n2Cc2ccco2)c1	58*	40	0	0.4	0.6
CN(C1CCS(=O)(=O)C1)S(=O)(=O)c1ccc(C2CCCCC2)cc1 (stereo not drawn)	9	-7	1	0.9	1.1
O=C(/C=C/c1ccccc1)N1CCN(c2cccc(Cl)n2)CC1	46	25	9	0.5	0.7
c1ccc(-n2nnnc2SCc2cccc3nsnc23)cc1	38	-2	-2	0.6	1
C#CCN1C(=O)C(O)(CC(=O)c2ccc(OC)c(OC)c2)c2ccccc21 (stereo not drawn)	1	31	2	1	0.7
CC1(C)CNC(=O)c2sc(N3CCCCC3)nc2C1	-1	6	-7	1	0.9
CCOc1ccc(-c2nnn(CC(=O)NCc3ccc(F)cc3)n2)cc1OCC	35	65*	2	0.7	0.4
Cc1ccc(-c2nn3c(C)nnc3c3ccccc23)cc1S(=O)(=O)N(C)CCO	86*	3	-4	0.1	1
CCOc1ccc(C(=O)NCC2CCCO2)cc1 (stereo not drawn)	-5	-8	3	1.1	1.1
O=C(CSCc1ccc(Cl)cc1)N/N=C/c1ccccc1	60*	86*	2	0.4	0.1
Cc1nc(NCCc2ccc(S(N)(=O)=O)cc2)c2c(C)c(C)sc2n1	-6	-4	-2	1.1	1
Nc1nc(C2CC2)c(Sc2sc(N)nc2C2CC2)s1	48	62*	5	0.5	0.4
COc1ccc(NC(=O)C2CCCO2)cc1OC (stereo not drawn)	8	-7	4	0.9	1.1
COCCOC(=O)c1[nH]c2c(c1C)C(=O)CC(c1cc(OC)ccc1OC)C2 (stereo not drawn)	59*	8	·	0.4	0.9

Bioassay records deposited in PubChem by several laboratories.
